About 83,000 compounds went through this panel and 20% of them were active in at least one assay; those are over-represented in the sample as a whole.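 Single-concentration screen, 48 h exposure, 96-well plates. Endpoint: percent growth. Below 10 = active.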 The source made the active and inactive calls.
Legend:
Test in all cases: NCI-60 one-dose screen, 48 h (100 = growth as untreated, 0 = no growth, -100 = all killed)
Settings in all cases: 10 µM unless noted
T-47D breast = system: T-47D breast
BT-549 breast = system: BT-549 breast
MDA-MB-435 melanoma = system: MDA-MB-435 melanoma
SW-620 colon = system: SW-620 colon
MCF7 breast = system: MCF7 breast
HCT-116 colon = system: HCT-116 colon
HCC-2998 colon = system: HCC-2998 colon
KM12 colon = system: KM12 colon

Measured: growth

CNC(=O)c1cc(Oc2ccc3nc(NC(=O)Nc4ccc(CN5CCOCC5)c(C(F)(F)F)c4)sc3c2)ccn1
active: MCF7 breast 6.95% | HCT-116 colon 6.2% | KM12 colon 6.28%
inactive: T-47D breast 22.7% | BT-549 breast 12.2% | MDA-MB-435 melanoma 13% | SW-620 colon 27.4% | HCC-2998 colon 32.3%

Cc1ccc2c(c1)n([O-])c1cc(Cl)ccc1[n+]2=O
inactive: T-47D breast 93.9% | BT-549 breast 108% | MDA-MB-435 melanoma 96.8% | SW-620 colon 119% | MCF7 breast 108% | HCT-116 colon 84.2% | HCC-2998 colon 120% | KM12 colon 105%

Cc1cc2cc3cc(C)c(N(C)C)cc3[n+](C)c2cc1N(C)C
active: BT-549 breast -28.7% | KM12 colon 3.5%
inactive: T-47D breast 16.4% | MDA-MB-435 melanoma 35.3% | SW-620 colon 14.6% | MCF7 breast 14% | HCT-116 colon 12.6% | HCC-2998 colon 25.6%

c1ccc(CSc2ncnc3nc[nH]c23)nc1
inactive: T-47D breast 107% | BT-549 breast 122% | MDA-MB-435 melanoma 92.3% | SW-620 colon 113% | MCF7 breast 99.7% | HCT-116 colon 93.1% | HCC-2998 colon 125% | KM12 colon 106%

CS(=O)(CCCCN=C=S)=NC(=O)c1c(F)c(F)c(F)c(F)c1F (stereo unspecified)
inactive: T-47D breast 44.2% | BT-549 breast 97.1% | MDA-MB-435 melanoma 99.1% | SW-620 colon 74.5% | MCF7 breast 12.8% | HCT-116 colon 86.4% | HCC-2998 colon 94% | KM12 colon 54.2%

CNc1cc2nc3cc(NC)c(C)cc3cc2cc1C
inactive: BT-549 breast 20.6% | MDA-MB-435 melanoma 41.7% | HCC-2998 colon 18.7%
active: T-47D breast 7.86% | SW-620 colon 8.75% | MCF7 breast 3.03% | HCT-116 colon 5.54% | KM12 colon -40.7%

CCOC(=O)C(Cc1cc(I)c(O)c(I)c1)NC(=O)c1ccccc1 (stereo unspecified)
inactive: T-47D breast 86.6% | BT-549 breast 101% | MDA-MB-435 melanoma 100% | SW-620 colon 94.4% | MCF7 breast 92.5% | HCT-116 colon 96.2% | HCC-2998 colon 119% | KM12 colon 102%

O=C1NC(=O)C(CC(=O)n2c(-c3ccccc3)nc3ccccc32)C(=O)N1
inactive: T-47D breast 93.5% | BT-549 breast 101% | MDA-MB-435 melanoma 106% | SW-620 colon 104% | MCF7 breast 92.4% | HCT-116 colon 104% | HCC-2998 colon 113% | KM12 colon 101%

CCCCCCCCCCCCCC1=NCCN1CCO
inactive: T-47D breast 65.7% | BT-549 breast 123% | MDA-MB-435 melanoma 85.3% | MCF7 breast 54.8% | HCC-2998 colon 71.2% | KM12 colon 56.7%
active: SW-620 colon -38.6% | HCT-116 colon -36.2%

C=CC[N+]1(CCO)CCN=C1CCCCCCCCCCCCC (stereo unspecified)
active: T-47D breast -39.2% | BT-549 breast -10.2% | MDA-MB-435 melanoma -78.1% | SW-620 colon -72.3% | MCF7 breast -72.3% | HCT-116 colon -95.1% | HCC-2998 colon -91.1% | KM12 colon -83.2%

CCCNc1nc(SC)nc(-c2cccc(N)c2)c1C#N
inactive: T-47D breast 86.2% | BT-549 breast 97.7% | MDA-MB-435 melanoma 103% | SW-620 colon 98.7% | MCF7 breast 89.1% | HCT-116 colon 96.3% | HCC-2998 colon 108% | KM12 colon 101%

O=C(/C=C/c1ccc(B(O)O)cc1)/C=C/c1ccc(B(O)O)cc1
inactive: T-47D breast 27%
active: BT-549 breast -11.8% | MDA-MB-435 melanoma -46.6% | SW-620 colon -25.2% | MCF7 breast 3.78% | HCT-116 colon -94.4% | HCC-2998 colon -77.1% | KM12 colon -86.7%

N#Cc1c2c(nc3n[nH]c(N)c13)CCCC2
inactive: T-47D breast 98% | BT-549 breast 130% | MDA-MB-435 melanoma 106% | SW-620 colon 96% | MCF7 breast 110% | HCT-116 colon 101% | HCC-2998 colon 92.6% | KM12 colon 111%

O=C1c2cccnc2C(=O)c2c1c(C(=O)OCCN1CCOCC1)c1ccccn21
active: T-47D breast 9.37% | BT-549 breast -13.3% | MDA-MB-435 melanoma -36% | SW-620 colon 6.61% | MCF7 breast -45.9% | HCT-116 colon -1.07%
inactive: HCC-2998 colon 10.7% | KM12 colon 22.2%

O=C1/C(=C/c2ccc(F)cc2)CN(C(=O)CCN2CCC(=NO)CC2)C/C1=C\c1ccc(F)cc1
active: T-47D breast -18.9% | BT-549 breast -26.6% | MDA-MB-435 melanoma -49.9% | SW-620 colon -56.5% | MCF7 breast -48.6% | HCT-116 colon -65.6% | HCC-2998 colon -83.3% | KM12 colon -77.2%

OCC1C2C=CC(C2)C1CO (stereo unspecified)
inactive: T-47D breast 153% | BT-549 breast 98.7% | MDA-MB-435 melanoma 109% | SW-620 colon 98% | MCF7 breast 111% | HCT-116 colon 96.7% | HCC-2998 colon 125% | KM12 colon 106%

CCCC(=O)Oc1ccc(/C(=C(/CC)Cc2ccccc2)c2ccc(OCCN3CCCC3)cc2)cc1
inactive: T-47D breast 48.9% | BT-549 breast 85.3% | MDA-MB-435 melanoma 57.1% | SW-620 colon 80.5% | MCF7 breast 24.9% | HCT-116 colon 68.7% | HCC-2998 colon 42.6% | KM12 colon 70.8%

CC(=O)OCC1OC(OC2=C(CC=C(Cl)Cl)C(=O)c3ccccc3C2=O)C(OC(C)=O)C(OC(C)=O)C1OC(C)=O (stereo unspecified)
active: T-47D breast -18.2%
inactive: BT-549 breast 71.2% | MDA-MB-435 melanoma 89.9% | SW-620 colon 22.9% | MCF7 breast 19.9% | HCT-116 colon 31.6% | HCC-2998 colon 102% | KM12 colon 82.2%

CC/C=C\C[C@H](F)C/C=C1/C(=O)C=C[C@@H]1C/C=C\CCCC(=O)OC
inactive: SW-620 colon 14.3% | MCF7 breast 11.6%
active: T-47D breast 4.66% | BT-549 breast -2.64% | MDA-MB-435 melanoma 0.0777% | HCT-116 colon -54.6% | HCC-2998 colon 9.38% | KM12 colon -27.7%

COc1cc2c(=O)n(CC3CCCCC3)c3c4cc[nH]c4ncc3c2cc1OC
inactive: T-47D breast 44.9% | BT-549 breast 25.9% | MDA-MB-435 melanoma 55.3% | SW-620 colon 30.3% | MCF7 breast 19.8% | HCT-116 colon 28.9% | HCC-2998 colon 62.3% | KM12 colon 19%

O=C(CO[N+](=O)[O-])Nc1ccc(C(=O)/C=C/c2ccc3c(c2)OCO3)cc1
inactive: T-47D breast 83% | BT-549 breast 87.6% | MDA-MB-435 melanoma 62.6% | SW-620 colon 47.8% | MCF7 breast 26.2% | HCC-2998 colon 69.2% | KM12 colon 35.9%
active: HCT-116 colon -5.9%

O=C(COCc1c(-c2ccccc2)no[n+]1[O-])Nc1ccc(C(=O)/C=C/c2ccc3c(c2)OCO3)cc1
inactive: T-47D breast 94.1% | BT-549 breast 96% | MDA-MB-435 melanoma 95.3% | SW-620 colon 105% | MCF7 breast 92.2% | HCT-116 colon 73.1% | HCC-2998 colon 102% | KM12 colon 104%

CCCCNC(=O)NS(=O)(=O)c1ccc(N2N=C(c3cc(C)ccc3C)CC2c2cc(OC)c(OC)c(OC)c2)cc1 (stereo unspecified)
inactive: T-47D breast 38.4% | BT-549 breast 20.6% | SW-620 colon 66.6% | MCF7 breast 24.4% | HCT-116 colon 32.3% | KM12 colon 46.1%
active: MDA-MB-435 melanoma -46.2% | HCC-2998 colon -1.57%

Oc1cccc(Nc2nccc(-c3ccc4ccccc4c3)n2)c1
active: MDA-MB-435 melanoma -1.27%
inactive: T-47D breast 47.6% | BT-549 breast 41.3% | SW-620 colon 31.3% | MCF7 breast 25.3% | HCT-116 colon 20.6% | HCC-2998 colon 52.2% | KM12 colon 28.2%

C=C(C[n+]1ccccc1)[C@@H]1CC[C@]2(C(=O)OC)CC[C@]3(C)[C@H](CC[C@@H]4[C@@]5(C)CC[C@H](O)C(C)(C)[C@@H]5CC[C@]43C)[C@@H]12
inactive: T-47D breast 82.5% | BT-549 breast 99% | MDA-MB-435 melanoma 91.8% | SW-620 colon 91.6% | MCF7 breast 97.7% | HCT-116 colon 97% | HCC-2998 colon 104% | KM12 colon 103%

O=C(/C=C/c1ccc(Cl)cc1)/C=C/c1cc2ccccc2[nH]c1=O
active: MDA-MB-435 melanoma -1.71% | SW-620 colon 8.48% | MCF7 breast 5.22% | HCT-116 colon -55.7%
inactive: T-47D breast 48.7% | BT-549 breast 44.6% | HCC-2998 colon 73% | KM12 colon 28.3%

Cc1nc2nc(N)nc(N)c2nc1C
inactive: T-47D breast 91.2% | BT-549 breast 89.4% | MDA-MB-435 melanoma 99.5% | SW-620 colon 100% | MCF7 breast 97.9% | HCT-116 colon 94.3% | HCC-2998 colon 99% | KM12 colon 102%

O=C(O)c1cn(C2CC2)c2cc(N3CCN(Cc4nc5c(cnn5-c5ccc([N+](=O)[O-])cc5)c(=O)[nH]4)CC3)c(F)cc2c1=O
inactive: T-47D breast 104% | BT-549 breast 96.1% | MDA-MB-435 melanoma 100% | SW-620 colon 105% | MCF7 breast 91.5% | HCT-116 colon 99.8% | HCC-2998 colon 112% | KM12 colon 107%

COc1cnc2c(c1)C(=O)c1c-2n(CCCN2CCCC2)c(=O)c2cc([N+](=O)[O-])ccc12
active: MDA-MB-435 melanoma 2.83% | SW-620 colon -19.3% | MCF7 breast 3.81% | HCT-116 colon -67.5% | KM12 colon -33.3%
inactive: T-47D breast 24.5% | BT-549 breast 18.2% | HCC-2998 colon 16.2%

O=S(=O)(Nc1ccc(Cl)cc1Cl)c1ccc(-c2cnc(C3CC3)o2)cc1
active: MDA-MB-435 melanoma -5.62%
inactive: T-47D breast 33.9% | BT-549 breast 47% | SW-620 colon 21% | MCF7 breast 15.3% | HCT-116 colon 24.9% | HCC-2998 colon 39.3% | KM12 colon 33.3%

Cc1ccccc1CCO
inactive: T-47D breast 96.9% | BT-549 breast 95.1% | MDA-MB-435 melanoma 108% | SW-620 colon 94.7% | MCF7 breast 91.1% | HCT-116 colon 93.6% | HCC-2998 colon 92.6% | KM12 colon 109%

Oc1ccc(Nc2nccc(-c3ccc4ccccc4c3)n2)cc1
active: MDA-MB-435 melanoma 8.01%
inactive: T-47D breast 48.7% | BT-549 breast 48.2% | SW-620 colon 31.8% | MCF7 breast 20.2% | HCT-116 colon 23.2% | HCC-2998 colon 60.4% | KM12 colon 27.4%

— PubChem BioAssay (NCI)
